Experimental data: PubChem BioAssay
Several values for one entry are separate records, joined by “and”; a condition that tells them apart may be missing. Equal entries are not always repeated. Activity calls are given as the source filed them.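 How the source made its calls, unless noted: active means compounds whose cell count with miR-34 switched on is under 0.7 times the count with it off; inactive means the rest.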

Key:
[1] = viability loss with induced miR-34 in A549 – imaging, A549 dox-inducible miR-34, nuclei and caspase counts, primary screen (AID 1347080); conditions: A549 miR-34 inducible, Hoechst nuclei count, 48 h; further: test concentration not given here
[2] = MELAS cybrid and Rieske KO viability enhancers – cell-based, MELAS cybrids, Rieske KO mouse fibroblasts, CellTiter-Glo, primary screen (AID 1508586;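 active means mean z-score across replicates of 1.96 or higher in either the MELAS or the Rieske mutant cell line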;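 further: test concentration not given here; z relative to plate mean and SD of compound and empty wells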); conditions: low glucose
[3] = galactose survival enhancers in mitochondrial complex I cybrids – cell-based, galactose medium, ATP luminescence, primary screen (AID 1645843;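 active means z-score of at least 1.8 in each of two replicates, scored against plate mean and spread of sample wells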;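 further: positive z means more ATP and so rescue of galactose-driven cybrid death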); conditions: complex I mutant cybrid cells, 72 h, stronger effect = higher value
[4] = stronger effect = lower value, cell number ratio, induced over uninduced
[5] = measured here: relative caspase fold change +Dox/-Dox
[6] = measured here: total cells with miR-34 induction, stronger effect = lower value
[7] = measured here: total cells without miR-34 induction
[8] = MELAS cybrid survival, CellTiter-Glo 48 h, stronger effect = higher value
[9] = Rieske KO mouse fibroblast survival, CellTiter-Glo 72 h

CC(C)(C)C(=O)Nc1ccc2c(c1)CC(=O)N2
fold change [1, 4]: 0.817 (inactive)
fold change [1, 5]: 1.77
cell count [1, 6]: 8370
cell count [1, 7]: 10200
z-score [2, 8]: 0.0898 (inactive)
z-score [2, 9]: 0.0111
z-score [3]: -0.52 (inactive)

CN(C)C(=O)CN(C)C(=O)c1cccc(Nc2ncnc3c2cnn3C)c1
fold change [1, 4]: 0.866 (inactive)
fold change [1, 5]: 1.54
cell count [1, 6]: 8650
cell count [1, 7]: 9990
z-score [2, 8]: 0.0352 (inactive)
z-score [2, 9]: -0.276
z-score [3]: -0.525 (inactive)

CC(=O)NCC(=O)N1CCN(Cc2ccc3c(c2)OCO3)C(=O)C1
fold change [1, 4]: 0.905 (inactive)
fold change [1, 5]: 1.72
cell count [1, 6]: 8860
cell count [1, 7]: 9790
z-score [2, 8]: 0.0526 (inactive)
z-score [2, 9]: -0.343
z-score [3]: -0.565 (inactive)

COC1C=CO[C@@]2(C)Oc3c(C)c(O)c4c(O)c(c(C=NN5CCN(C6CCCC6)CC5)c(O)c4c3C2=O)NC(=O)C(C)=CC=CC(C)C(O)C(C)C(O)C(C)C(OC(C)=O)C1C (stereo partly specified)
fold change [1, 4]: 1.26 (inactive) and 0.937 (inactive)
fold change [1, 5]: 1.41 and 0.74
cell count [1, 6]: 6670 and 7260
cell count [1, 7]: 5310 and 7750
z-score [2, 8]: -0.432 (inactive)
z-score [2, 9]: -0.0629
z-score [3]: 0.32 (inactive)

CNC(=O)c1cc(Oc2ccc3nc(Nc4ccc(Cl)c(C(F)(F)F)c4)[nH]c3c2)ccn1
fold change [1, 4]: 0.938 (inactive)
fold change [1, 5]: 0.861
cell count [1, 6]: 2770
cell count [1, 7]: 2950
z-score [2, 8]: 1.25 (inactive)
z-score [2, 9]: -0.647
z-score [3]: -2.66 (inactive)

Cc1nn(C)cc1-c1ccnc(NC2CCOC(C)(C)C2)n1 (stereo unspecified)
fold change [1, 4]: 0.847 (inactive)
fold change [1, 5]: 2.06
cell count [1, 6]: 8460
cell count [1, 7]: 9990
z-score [2, 8]: -0.0523 (inactive)
z-score [2, 9]: -0.494
z-score [3]: -0.56 (inactive)

O=C(O)CSc1nnc(-c2ccc([N+](=O)[O-])o2)o1
fold change [1, 4]: 0.911 (inactive)
fold change [1, 5]: 0.48
cell count [1, 6]: 8530
cell count [1, 7]: 9370
z-score [2, 8]: -1.16 (inactive)
z-score [2, 9]: 0.209
z-score [3]: 0.17 (inactive)

OC1(CNc2ncnc3nc[nH]c23)C2CC3CC(C2)CC1C3 (stereo unspecified)
fold change [1, 4]: 0.887 (inactive)
fold change [1, 5]: 0.873
cell count [1, 6]: 8560
cell count [1, 7]: 9650
z-score [2, 8]: -0.357 (inactive)
z-score [2, 9]: -0.0569
z-score [3]: -0.575 (inactive)

Cc1ccc2nc(C3CCCN3c3ncc(C)c(-c4cnn(C)c4)n3)[nH]c2c1 (stereo unspecified)
fold change [1, 4]: 0.91 (inactive)
fold change [1, 5]: 1.37
cell count [1, 6]: 7980
cell count [1, 7]: 8770
z-score [2, 8]: -0.0346 (inactive)
z-score [2, 9]: 0.328
z-score [3]: -0.325 (inactive)

CCc1nc(NC(=O)NCCc2nc(-c3ccc(C)cc3)no2)nn1C
fold change [1, 4]: 0.835 (inactive)
fold change [1, 5]: 1.88
cell count [1, 6]: 7240
cell count [1, 7]: 8670
z-score [2, 8]: 1.58 (inactive)
z-score [2, 9]: -0.075
z-score [3]: 2.27 (active)

c1cc(CN2CCN3CCCC3C2)n(-c2nccs2)c1 (stereo unspecified)
fold change [1, 4]: 0.908 (inactive)
fold change [1, 5]: 1.4
cell count [1, 6]: 8290
cell count [1, 7]: 9130
z-score [2, 8]: 0.256 (inactive)
z-score [2, 9]: -0.144
z-score [3]: -0.595 (inactive)

CC(C)n1cc(-c2cc(C(=O)N(C)Cc3cccnc3)c3cc(F)ccc3n2)cn1
fold change [1, 4]: 0.861 (inactive)
fold change [1, 5]: 1.63
cell count [1, 6]: 9060
cell count [1, 7]: 10500
z-score [2, 8]: -0.238 (inactive)
z-score [2, 9]: 0.816
z-score [3]: -0.535 (inactive)

Nc1nc(-c2ccc(O)cc2)cs1
fold change [1, 4]: 0.871 (inactive)
fold change [1, 5]: 0.369
cell count [1, 6]: 7600
cell count [1, 7]: 8730
z-score [2, 8]: -0.885 (inactive)
z-score [2, 9]: 0.17
z-score [3]: 0.145 (inactive)

NC(N)=NC(N)=Nc1cc(C(F)(F)F)ccc1Cl
fold change [1, 4]: 0.901 (inactive)
fold change [1, 5]: 0.694
cell count [1, 6]: 7310
cell count [1, 7]: 8110
z-score [2, 8]: 0.898 (inactive)
z-score [2, 9]: -0.189
z-score [3]: -1.95 (inactive)

NC1=NC(=O)C(=Cc2ccc(-c3ccc(C(=O)O)cc3)o2)S1
fold change [1, 4]: 0.91 (inactive)
fold change [1, 5]: 0.479
cell count [1, 6]: 8530
cell count [1, 7]: 9370
z-score [2, 8]: 0.721 (inactive)
z-score [2, 9]: -0.231
z-score [3]: 0.485 (inactive)

COCC1CCCN(Cc2cccc(-c3nc(-c4cccnc4)cc(=O)[nH]3)c2)C1 (stereo unspecified)
fold change [1, 4]: 0.935 (inactive)
fold change [1, 5]: 1.11
cell count [1, 6]: 8420
cell count [1, 7]: 9010
z-score [2, 8]: -0.479 (inactive)
z-score [2, 9]: 0.644
z-score [3]: 0.175 (inactive)

COc1ccc2c(C(=O)N(C)C3CCN(C)C3)cc(-c3cnn(C)c3)nc2c1 (stereo unspecified)
fold change [1, 4]: 0.88 (inactive)
fold change [1, 5]: 1.02
cell count [1, 6]: 8530
cell count [1, 7]: 9700
z-score [2, 8]: -0.325 (inactive)
z-score [2, 9]: -0.194
z-score [3]: -0.495 (inactive)

O=C(Cn1nnc(-c2ccccc2)n1)Nc1ccnn1Cc1ccccc1
fold change [1, 4]: 0.843 (inactive)
fold change [1, 5]: 1.22
cell count [1, 6]: 7640
cell count [1, 7]: 9060
z-score [2, 8]: -0.218 (inactive)
z-score [2, 9]: -0.596
z-score [3]: 0.045 (inactive)

Cc1nc(C(=O)O)nn1-c1cc(Cl)cc(Cl)c1
fold change [1, 4]: 0.931 (inactive)
fold change [1, 5]: 0.603
cell count [1, 6]: 8310
cell count [1, 7]: 8930
z-score [2, 8]: -0.498 (inactive)
z-score [2, 9]: -0.479
z-score [3]: 0.61 (inactive)

O=C(O)c1cnc(-c2ccccc2)[nH]1
fold change [1, 4]: 0.939 (inactive)
fold change [1, 5]: 0.271
cell count [1, 6]: 8980
cell count [1, 7]: 9570
z-score [2, 8]: -0.137 (inactive)
z-score [2, 9]: -0.215
z-score [3]: 0.375 (inactive)

O=c1ccn2c(n1)OC1C(O)C(CO)OC12 (stereo unspecified)
fold change [1, 4]: 0.869 (inactive)
fold change [1, 5]: 0.596
cell count [1, 6]: 8620
cell count [1, 7]: 9930
z-score [2, 8]: 0.627 (inactive)
z-score [2, 9]: -0.112
z-score [3]: 0.87 (inactive)

O=C(O)C(C(=O)O)c1ccccc1
fold change [1, 4]: 0.911 (inactive)
fold change [1, 5]: 0.169
cell count [1, 6]: 8920
cell count [1, 7]: 9780
z-score [2, 8]: 0.44 (inactive)
z-score [2, 9]: -0.084
z-score [3]: 0.49 (inactive)

CC1(C)CC(Nc2nccc(-c3cnn(-c4ccccc4)c3)n2)CC(C)(C)N1
fold change [1, 4]: 0.881 (inactive)
fold change [1, 5]: 3.09
cell count [1, 6]: 4870
cell count [1, 7]: 5530
z-score [2, 8]: -0.228 (inactive)
z-score [2, 9]: 0.372
z-score [3]: 3.44 (active)
